Measured values reported in PubChem BioAssay (Tox21).
Values without a mark were called inactive. Inconclusive results are not listed. Entries that show only a call come without a potency. The source made the active and inactive calls. Unless noted, the call rests on the fitted dose curve; in most records, active means well fitted curve in the direction sought with a large enough effect in the repeat runs; inconclusive means weak or mixed curves; inactive means no such curve, though single readings can be large; an effect the other way counts as inactive or inconclusive.

Columns and labels:
[1] = biological target: Nuclear receptor subfamily 1 group I member 3 (Homo sapiens) (UniProt Q14994); experiment: qHTS assay to identify small molecule agonists of the constitutive androstane receptor (CAR) signaling pathway (AID 1224839); further: nearly all actives have a fitted effect of over 15% in size; further: potency means the concentration at half of the fitted maximal effect;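 on activation: HepG2 cells stably carrying human CAR and a CYP2B6 luciferase reporter; series mostly up to about 92 µM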
Method in brief: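 Compounds tested at 15 concentrations on HepG2 cells stably harbouring hCAR and CYP2B6-2.2kb reporter constructs, co-treated with PK11195 (0.75 uM final), 24 h at 37 C; luminescent reporter signal quantified.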

[2] = qHTS assay to identify small molecule antagonists of the estrogen related receptor signaling pathway with the pleiotropic PPARgamma coactivator (PGC) from Tox21 10K library - cell viability counter screen (AID 1224840; active means well fitted cell-killing curve with a large enough effect in the repeat runs, not every such curve was filed as active; further: nearly all actives have a fitted effect of over 40% in size)
Method in brief: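 Viability counter screen, PGC/ERR cells: 17.5 h compound exposure at 37 C, CellTiter-Fluor fluorescence endpoint.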

[3] = biological target: Thyrotropin receptor (Homo sapiens) (UniProt P16473); experiment: qHTS assay to identify small molecule agonists of the thyroid stimulating hormone receptor (TSHR) signaling pathway (AID 1224843; calls by dose curve; further: nearly all actives have a fitted effect of over 45% in size)
Method in brief: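 A cell-based cAMP HTRF format was run in TSHR-transfected HEK293 cells, 800 per well. Treatment: 30 min, room temperature. Detection: 1 h with labelled cAMP and anti-cAMP cryptate. Concentration-response over 15 points, three replicates.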

[4] = qHTS assay to identify small molecule agonists of the hypoxia (HIF-1) signaling pathway - cell viability counter screen (AID 1224844; calls by dose curve; further: nearly all actives have a fitted effect of over 50% in size)
Method in brief: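 Same wells as the HIF-1 reporter screen; ME-180 cells carrying HRE-bla, 17 hr treatment at 37C; CellTiter-Glo luminescence read after 30 min at room temperature.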

[5] = qHTS assay to identify small molecule agonists of H2AX (AID 1224845; active means well fitted activation curve with a large enough effect in the signal ratio in the repeat runs, not every such curve was filed as active; the % refers to the signal ratio)
Method in brief: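 Phospho-H2AX Ser139 measured by HTRF (ex 320 nm; em 665 and 620 nm) after 24 hr antibody incubation. Compounds, 15 concentrations, 0.76% DMSO, were applied to CHO-K1 cells for 3hr at 37C before lysis.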

[6] = qHTS assay to identify small molecule agonists of the hypoxia (HIF-1) signaling pathway (AID 1224846; active means well fitted activation curve with a large enough effect in the signal ratio in the repeat runs, not every such curve was filed as active; the % refers to the signal ratio)
Method in brief: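 In ME-180 cells bearing an HRE-bla construct, 17 h treatment with DMSO-dissolved compounds at 37C was followed by CCF4-AM loading to quantify reporter induction.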

[7] = qHTS assay to identify small molecule agonists of H2AX - cell viability counter screen (AID 1224847; calls by dose curve; further: top concentration of the series differs between compounds; nearly all actives have a fitted effect of over 30% in size)
Method in brief: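 Compounds tested at 15 concentrations were incubated 3 hr at 37C with wild-type CHO-K1 cells; cellular ATP-based luminescence (CellTiter-Glo) indicated viability.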

[8] = qHTS RealTime-Glo MT Cell Viability Assay in HepG2 cells - 24 hour (AID 1224867); further: nearly all actives have a fitted effect of over 50% in size
Method in brief: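 Compound treatment began 5 h after plating HepG2 cells (600/well) with NanoLuc luciferase and prosubstrate. Plates stayed at 37 C for 40 h; luminescence was captured at six time points, 0 h through 40 h.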

[9] = qHTS RealTime-Glo MT Cell Viability Assay in HEK293 cells - 32 hour (AID 1224868); further: top concentration of the series differs between compounds; nearly all actives have a fitted effect of over 50% in size
Method in brief: (§1)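 Quantitative high-throughput screen of the Tox21 10K library in HEK293: cells and RealTime-Glo reagents plated together, compound added at 5 h, luminescence monitored through 40 h at 37 C.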

[10] = A CellTox Green Cytotoxicity Assay to monitor cytotoxicity in HEK293 cells - 0 hour (AID 1224869); further: nearly all actives have a fitted effect of over 50% in size
Method in brief: (§2)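 Homogeneous no-lysis format: HEK293 cell suspension mixed with CellTox Green reagent, seeded, incubated 5 h at 37 C/5% CO2, then dosed by pintool with compound in DMSO.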

[11] = qHTS RealTime-Glo MT Cell Viability Assay in HepG2 cells - 40 hour (AID 1224870); further: nearly all actives have a fitted effect of over 50% in size
Method in brief: (§3)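 Real-time viability: cells seeded at 600 per well together with NanoLuc and cell-permeant prosubstrate, compounds added after 5 h incubation. Luminescence tracked at 0, 8, 16, 24, 32 and 40 h of exposure.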

[12] = A CellTox Green Cytotoxicity Assay to monitor cytotoxicity in HEK293 cells - 40 hour (AID 1224871); further: nearly all actives have a fitted effect of over 45% in size
Method in brief: as §2

[13] = qHTS RealTime-Glo MT Cell Viability Assay in HEK293 cells - 16 hour (AID 1224872)
Method in brief: as §1

[14] = qHTS RealTime-Glo MT Cell Viability Assay in HepG2 cells - 8 hour (AID 1224873); further: nearly all actives have a fitted effect of over 55% in size
Method in brief: as §3

[15] = qHTS RealTime-Glo MT Cell Viability Assay in HEK293 cells - 40 hour (AID 1224874); details: RealTime-Glo luminescence; max response: hits give low values; further: nearly all actives have a fitted effect of over 50% in size
Method in brief: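 Measured as luminescence from the same continuously cultured HEK293 wells at successive time points (0, 8, 16, 24, 32, 40 h) after compound addition. Reagent present from seeding; dosing at 5 h; incubation 37 C.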

[16] = A CellTox Green Cytotoxicity Assay to monitor cytotoxicity in HEK293 cells - 24 hour (AID 1224875); further: series mostly up to about 77 µM; nearly all actives have a fitted effect of over 45% in size
Method in brief: as §2

[17] = qHTS assay to identify small molecule agonists of the estrogen related receptor signaling pathway with the pleiotropic PPARgamma coactivator (PGC) from Tox21 10K library (AID 1224842); further: nearly all actives have a fitted effect of over 15% in size
Method in brief: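 Luminescence from One-Glo (30 min, room temperature) measured after PGC/ERR cells had 18 h at 37 C with pinned compound (23 nL in DMSO). Cells had been seeded at 2,000 per well and pre-incubated 6 h.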

[18] = qHTS assay to identify small molecule antagonists of the estrogen related receptor (ERR) signaling pathway from Tox21 library (AID 1224848); further: nearly all actives have a fitted effect of over 50% in size
Method in brief: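 ERR cell line, 2,000 cells/well. 6 h settle, then compound (DMSO) added; 18 h at 37 C; ONE-Glo luminescence after 30 min RT.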

[19] = qHTS assay to identify small molecule agonists of the estrogen related receptor (ERR) signaling pathway from Tox21 library (AID 1224849; calls by dose curve; further: nearly all actives have a fitted effect of over 15% in size)
Method in brief: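 Reporter cells (ERR, NTP source) treated with Tox21 10K compounds 18 h, 37 C. Readout: ONE-Glo luminescence, 30 min RT.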

[20] = qHTS assay to identify small molecule antagonists of the estrogen related receptor signaling pathway with the pleiotropic PPARgamma coactivator (PGC) from Tox21 10K library (AID 1224841; call rule not given here)
Method in brief: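 In the PGC/ERR line, DMSO solutions of test chemicals are pin-delivered to 2,000 cells/well six hours after dispensing. Following eighteen hours' incubation, One-Glo reagent is added and luminescence recorded.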

Nuclear receptor subfamily 1 group I member 3 (Homo sapiens), sequence (Q14994 whole entry, looked up): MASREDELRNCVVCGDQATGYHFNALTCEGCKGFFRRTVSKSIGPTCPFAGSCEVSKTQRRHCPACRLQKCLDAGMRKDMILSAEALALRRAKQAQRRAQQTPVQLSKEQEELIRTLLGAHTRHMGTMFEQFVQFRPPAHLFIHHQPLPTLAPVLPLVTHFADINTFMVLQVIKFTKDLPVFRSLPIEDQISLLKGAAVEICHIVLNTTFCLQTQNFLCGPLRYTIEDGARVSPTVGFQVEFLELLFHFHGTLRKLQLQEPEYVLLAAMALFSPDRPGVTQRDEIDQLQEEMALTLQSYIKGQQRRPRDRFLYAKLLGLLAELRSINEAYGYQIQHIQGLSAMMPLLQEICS
Thyrotropin receptor (Homo sapiens), sequence (P16473 whole entry, looked up): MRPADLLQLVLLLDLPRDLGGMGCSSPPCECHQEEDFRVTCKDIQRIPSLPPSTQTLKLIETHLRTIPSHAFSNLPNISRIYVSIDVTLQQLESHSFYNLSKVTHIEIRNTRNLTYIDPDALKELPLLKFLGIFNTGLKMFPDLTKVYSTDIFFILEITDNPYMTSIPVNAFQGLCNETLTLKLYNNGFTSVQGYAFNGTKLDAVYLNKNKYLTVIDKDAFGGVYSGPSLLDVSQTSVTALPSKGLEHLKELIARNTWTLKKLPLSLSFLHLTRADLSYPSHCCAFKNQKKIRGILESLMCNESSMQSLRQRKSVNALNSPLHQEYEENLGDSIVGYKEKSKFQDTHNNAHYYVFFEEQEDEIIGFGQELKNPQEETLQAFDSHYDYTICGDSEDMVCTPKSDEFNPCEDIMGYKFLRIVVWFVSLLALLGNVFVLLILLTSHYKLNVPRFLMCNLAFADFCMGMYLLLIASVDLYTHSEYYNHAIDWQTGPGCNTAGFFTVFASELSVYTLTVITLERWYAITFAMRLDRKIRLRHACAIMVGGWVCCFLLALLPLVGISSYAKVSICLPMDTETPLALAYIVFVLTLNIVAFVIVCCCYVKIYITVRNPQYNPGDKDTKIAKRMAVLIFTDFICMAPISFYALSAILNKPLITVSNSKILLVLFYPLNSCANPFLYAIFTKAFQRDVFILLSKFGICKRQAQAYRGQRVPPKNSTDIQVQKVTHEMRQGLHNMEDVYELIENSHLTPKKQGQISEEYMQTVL

Row | SMILES | Potency [1] | outcome [2] | outcome [3] | outcome [4] | outcome [5] | outcome [6] | Potency [7] | outcome [8] | Potency [9] | Potency [10] | outcome [11] | Potency [12] | Potency [13] | outcome [14] | max response [15] | Potency [16] | outcome [17] | Potency [18] | outcome [19] | Potency [20]
1 | CCNC(=O)/C=C/c1cccc(Br)c1 | 26.6 µM (active) | inactive | inactive | inactive | inactive | inactive | inactive | inactive | inactive | inactive | inactive | inactive | inactive | inactive | 1.9% | inactive |  |  |  | 
2 | CC(CC(=O)O)CC(C)(C)C (stereo unspecified) | inactive | inactive |  | inactive | inactive | inactive | inactive | inactive | inactive | inactive | inactive | inactive |  |  | -0.126% | inactive |  |  |  | 
3 | NS(=O)(=O)c1cc2c(cc1Cl)NC(CC1CCCC1)NS2(=O)=O (stereo unspecified) | inactive | inactive | inactive | inactive | inactive |  | inactive | inactive | inactive | inactive | inactive | inactive |  |  | 5.55% | inactive |  |  |  | 
4 | CCCCCCCCCOCC1CO1 (stereo unspecified) | inactive | inactive | inactive | inactive | inactive | inactive | inactive |  | inactive | inactive | inactive | inactive | inactive | inactive |  | inactive | inactive | inactive | inactive | 
5 | CCCCCC1CCCC(=O)O1 (stereo unspecified) | inactive | inactive | inactive | inactive | inactive | inactive | inactive | inactive | inactive | inactive | inactive | inactive | inactive | inactive | 7.32% | inactive | inactive | inactive | inactive | inactive
6 | FC(F)(F)/C(=N\OCC1OCCO1)c1ccc(Cl)cc1 | inactive | inactive |  | inactive | inactive | inactive | inactive | inactive | inactive |  | inactive | inactive | inactive | inactive | 3.42% | inactive |  |  |  | 
7 | C=CCOC(=O)c1ccc(C(=O)OCC=C)c(C(=O)OCC=C)c1 | inactive | inactive | inactive | inactive | inactive | inactive |  |  | inactive | inactive | inactive | inactive | inactive | inactive | 4.3% | inactive | inactive | inactive | inactive | inactive
8 | CCC(=O)c1ccc(O)cc1 | inactive | inactive |  | inactive | inactive | inactive | inactive |  | inactive | inactive | inactive | inactive | inactive | inactive | -7.06% | inactive |  |  |  | 
9 | C[C@@H]1C[C@H]2[C@@H]3C[C@H](F)C4=CC(=O)C=C[C@]4(C)[C@@]3(F)[C@@H](O)C[C@]2(C)[C@@]1(O)C(=O)CO | inactive | inactive |  | inactive | inactive | inactive | inactive | inactive | inactive | inactive | inactive | inactive | inactive | inactive | -1.4% | inactive | inactive | inactive | inactive | 
10 | CN(C)CCCNCCC#N | inactive | inactive |  | inactive | inactive | inactive | inactive | inactive | inactive | inactive | inactive | inactive | inactive | inactive | 6.65% | inactive |  |  |  | 
11 | CC(=O)OC[C@H]1O[C@@H](OC(C)=O)[C@H](OC(C)=O)[C@@H]1OC(C)=O | inactive | inactive | inactive | inactive | inactive | inactive | inactive | inactive | inactive | inactive | inactive | inactive |  |  | 5.33% | inactive | inactive | inactive | inactive | inactive
12 | C[Si]1(C)N[Si](C)(C)N[Si](C)(C)N1 | inactive | inactive |  | inactive | inactive | inactive | inactive | inactive | inactive | inactive | inactive | inactive | inactive |  | 16.3% | inactive |  |  |  | 
13 | Nc1nc(=O)n([C@@H]2O[C@H](CO)[C@@H](O)[C@@H]2F)cc1I | inactive | inactive | inactive |  | inactive | inactive |  | inactive | inactive | inactive | inactive | inactive |  | inactive | 3.93% | inactive |  |  |  | 
14 | C=C(C)C(=O)OC | inactive | inactive | inactive | inactive | inactive | inactive | inactive | inactive | inactive | inactive | inactive | inactive | inactive | inactive | -13.6% | inactive | inactive | inactive | inactive | inactive
15 | CO[Si](CCCCl)(OC)OC | inactive | inactive |  | inactive | inactive | inactive |  | inactive | inactive |  | inactive | inactive | inactive | inactive | 28.4% | inactive |  |  |  | 
16 | CCN(Cc1cccc(S(=O)(=O)O)c1)c1ccccc1 | inactive | inactive |  | inactive | inactive | inactive | inactive | inactive | inactive | inactive | inactive | inactive | inactive | inactive | 0.413% | inactive |  |  |  | 
